Compound activity from PubChem.
DAGLB inhibitor = diacylglycerol lipase beta (human) inhibition; hit rate 0.059% among 340,000; HEK293T DAGLB membrane lysate, EnzChek fluorogenic substrate; inhibition, % at 5.17 µM; in the data active = inhibition above about 34%;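 note: 0% = enzyme with vehicle and 100% = wells lacking enzyme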
sPLA2-III inh = Blocks human group III sPLA2 activity; Q9NZ20; QFRET BODIPY PC-A2 liposome hydrolysis, fluorescence; inhibition, % at 12.2 µM; hit rate 0.56% among 370,000;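 active = inhibition above mean plus 3 SD of compounds lying within the high and low control bounds, cut at about 19% in these data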;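 note: 0% = median of test compound wells and 100% = no enzyme DMSO wells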
PLC-beta3 inh = PLC-beta3 (human) inhibition, primary screen. AID 720704. inhibition, % at 12.2 µM. Q01970. Purified PLC-beta3, fluorogenic substrate, fluorescence. hit rate 0.18% among 370,000;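 note: 0% = median of compound wells on plate and 100% = full blocker control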
PLC-gamma1 inh = blocks human PLC-gamma1 enzyme activity; P19174; purified PLC-gamma1, fluorogenic substrate, fluorescence; inhibition, % at 12.2 µM; hit rate 0.84% among 370,000; in the data active = inhibition above about 9.5%
PLCg1 ctr = inhibits human PLC-gamma1 in PLC-beta3 counter-screen | shares compounds with PLC-gamma1 inh | purified PLC-gamma1, fluorogenic substrate, fluorescence | inhibition, % at 12.3 µM | hit rate 3.1% among 3,300; in the data active = inhibition above about 9.5%
PLCbeta3 conf = human PLC-beta3 inhibition, confirmation; shares compounds with PLC-gamma1 inh; purified PLC-beta3, fluorogenic substrate fluorescence; inhibition, % at 12.3 µM; hit rate 1% among 3,300; AID 743261
* = called active by the depositor; x = no result given. An excerpt weighted towards active compounds, which were near 1.5% of everything screened. Cut-off read from the data, not from the text of the source, unless noted: active = inhibition above about 11%; inactive = the rest.

SMILES | DAGLB inhibitor | sPLA2-III inh | PLC-beta3 inh | PLC-gamma1 inh | PLCg1 ctr | PLCbeta3 conf
O=C(COc1ccc(S(=O)(=O)N2CCOCC2)cc1)NC1CC1 | 1.4 | 10.4 | 1.6 | 10.1* | 0.5 | 3.0
CC(=NN1CCN(Cc2ccccc2Cl)CC1)c1ccc(O)cc1 | x | 11.1 | 10.1 | 15.8* | -3.3 | -3.7
C[N+]1(C)CCC(OC(=O)C(O)(c2ccccc2)C2CCCC2)C1 (stereo not drawn) | 0.5 | 11.8 | 4.9 | 10.1* | -3.2 | 1.7
C[C@]1(O)CC(=O)C=C[C@H]1Nc1ccccc1 | -4.3 | -1.5 | 0.8 | 17.1* | -4.4 | -1.3
CN(Cc1ccccc1)C(=O)COC(=O)COc1ccc(C#N)cc1 | 0.4 | -1.7 | -0.1 | 9.8* | -4.1 | 0.7
COCCNCCCOc1ccc(Br)cc1Cl | 1.6 | 18.4 | -3.6 | 11.0* | 9.5* | 3.3
CCCn1nnc(NC(=O)c2ccc(OC)cc2)n1 | -2.1 | 1.7 | 2.4 | 1.4 | x | x
CCOC(=O)[C@]12CCCC3=C1N(CCC3)C(=O)[C@@H](CC(=O)NCCCN1CCCC1=O)C2 | x | -0.9 | 2.8 | 2.4 | x | x
Cc1cc(C)cc(N(CC(=O)NC2CCC(C)CC2)S(=O)(=O)c2ccc(C)c(C)c2)c1 (stereo not drawn) | x | 3.2 | 3.3 | 0.3 | x | x
COc1ccc(CSc2n[nH]c(C)n2)cc1[N+](=O)[O-] | 0.2 | 13.5 | -0.3 | 5.1 | x | x
COc1ccccc1CC(NC(C)=O)C(=O)NC1CCN(C(=O)Nc2ccc(F)cc2)CC1 (stereo not drawn) | -2.5 | 18.4 | -9.2 | 10.8* | -4.9 | -1.2
CN1C(=O)C(O)(CC(=O)/C=C/c2ccco2)c2ccccc21 (stereo not drawn) | 0.2 | 14.1 | 13.7* | 1.9 | -3.7 | -2.0
O=C(CC1Sc2ccccc2NC1=O)Nc1cccc(C(=O)O)c1 (stereo not drawn) | 1.1 | 1.2 | 9.7 | 11.7* | 4.3 | 1.7
O=C(NNC(=O)c1ccccc1Br)c1ccccc1Cl | 0.1 | 1.5 | 1.1 | 3.1 | x | x
COc1cccc(C(=O)NNS(=O)(=O)c2ccccc2)c1 | 0.1 | 1.7 | 2.6 | 11.6* | -4.9 | -2.0
O=C(N[C@@H](Cc1ccccc1)C(=O)NC1CC1)c1ccc(Cl)cc1 | -0.8 | 2.0 | -3.1 | 10.5* | 0.5 | 1.2
Cc1ccc(S(=O)(=O)Cc2nc3ccccc3c(=O)[nH]2)cc1 | -0.3 | -2.8 | 19.0* | -1.7 | -16.1 | 9.4
COc1ccc(N(CC(=O)NC2CCCC2)S(=O)(=O)c2c(C)[nH]c(=O)[nH]c2=O)cc1 | -4.4 | -8.4 | 1.3 | 2.9 | x | x
CN1CC=C(c2ccc(C(F)(F)F)cc2)N(c2ccccc2)C1=O | x | -36.7 | -3.4 | 0.7 | x | x
Cc1cc(C)cc(N(CC(=O)NC2CCCC2)S(=O)(=O)c2c(C)[nH]c(=O)[nH]c2=O)c1 | -1.3 | 0.6 | 5.8 | 10.6* | 0.6 | -6.9
COC(=O)[C@]12CCCCC=C1N(Cc1ccc(OC)cc1)C(=O)[C@@H]2CC(=O)N1CCN(C(=O)C2CC2)CC1 | x | 11.9 | 8.8 | 11.6* | -3.6 | -0.7
COc1ccc([N+](=O)[O-])cc1NC(=O)CSCc1ccccc1C | -3.1 | -1.6 | 2.9 | 2.5 | x | x
O=C1[C@H](Cc2ccccc2)NCCCC[C@H](c2ccc(Cl)cc2)N1Cc1ccc(Cl)cc1 | -20.7 | -4.8 | 2.0 | 1.2 | x | x
Cc1ccc(S(=O)(=O)/N=C(/NC(=S)Nc2ccccc2)c2ccccc2)cc1 | -3.5 | -9.6 | -0.5 | -2.8 | x | x
Nc1ncnc2c1ncn2[C@@H]1O[C@H](COP(=O)(O)OP(=O)(O)OP(=O)(O)O)[C@@H](O)[C@H]1O | 0.0 | 3.3 | 1.1 | 39.5* | 54.4* | 1.2
SMILES | DAGLB inhibitor | sPLA2-III inh | PLC-beta3 inh | PLC-gamma1 inh | PLCg1 ctr | PLCbeta3 conf
O=C(CCSCc1ccccc1F)N1CCN(c2ccccn2)CC1 | -0.1 | 3.0 | 2.1 | 10.0* | -6.5 | -4.3
Cn1c(CNc2cccc(Cl)c2)nnc1SCC(=O)OC1CCCCC1 | -13.6 | -3.7 | -3.7 | -1.2 | x | x
COc1ccc(NC(=S)NC(NC(=O)c2cccc(C)c2)C(Cl)(Cl)Cl)c([N+](=O)[O-])c1 (stereo not drawn) | 6.2 | -12.3 | 3.7 | 1.3 | x | x
Cc1cccc(-c2nn(-c3ccccc3)cc2C(=O)Nc2cccc(S(=O)(=O)NC3=NCCC3)c2)c1 | 0.4 | -10.3 | 1.5 | 10.7* | -5.9 | -3.0
CCc1cc2c(nc1CC)CCCN2S(=O)(=O)c1c(C)noc1C | x | 7.8 | -5.5 | -2.6 | x | x
CCOc1ncccc1C(=O)NCCN1C(=O)S/C(=C/c2cccs2)C1=O | -2.3 | 1.2 | 9.1 | 12.8* | -2.1 | 1.6
